“And” between values parts separate entries of the source, which are not always exact repeats. Equal values may be shown once. Results filed as inconclusive are left out. The source made the active and inactive calls. How the source made its calls, unless noted: active means hit-call score of the fitted dose curve at least 0.9, where 1 is the maximum; inactive means score below 0.9.
Tests used:
[1] = BSK_3C_Vis: BioMAP Diversity Plus: 3C Assay for Morphology Visualization (AID 2283025); settings: primary human endothelial cells (HUVEC);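 further: fitted both ways so gain or loss versus DMSO counts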;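 on AC50: light microscopy image of cell morphology used as background control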
Summary of the method: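 Light-microscopy visualization of HUVEC cultures at 24 h post-treatment, with DMSO as baseline for bidirectional fitting.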

[2] = read-out: Transforming growth factor beta 1 (TGFb1), TGFB1 (gene 7040); assay: BSK_BE3C_TGFb1: BioMAP Diversity Plus: BE3C Assay for Transforming growth factor beta 1 (TGFb1) Biomarker Activity (AID 2283036;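 further: TGF-b1 protein level measured by ELISA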); settings: primary human bronchial epithelial cells; actives raise or lower the signal
Summary of the method: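 ELISA readout of TGF-b1 from human lung bronchial epithelial primary cells, taken 24 h post-treatment. Gain or loss of signal fitted relative to DMSO baseline, with parallel SRB staining for overt cytotoxicity.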

[3] = BSK_CASM3C_SRB: Viability Assessment in the BioMAP Diversity Plus: CASM3C Assay (AID 2283050); settings: primary human coronary artery smooth muscle cells
[4] = read-out: Transforming growth factor beta 1 (TGFb1), TGFB1 (gene 7040); assay: BSK_KF3CT_TGFb1: BioMAP Diversity Plus: KF3CT Assay for Transforming growth factor beta 1 (TGFb1) Biomarker Activity (AID 2283072); settings: primary human keratinocytes with fibroblasts; actives raise or lower the signal
Summary of the method: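 ELISA quantifies TGF-b1 at 24 h post-dose in a primary human skin co-culture of keratinocytes and fibroblasts, with gain or loss judged against DMSO. Parallel SRB total-protein staining flags overt cytotoxicity.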

CD40, CD40 (gene 958) = assay: BSK_SAg_CD40: BioMAP Diversity Plus: SAg Assay for CD40 Biomarker Activity (AID 2283088); settings: primary human HUVEC with PBMC; actives raise or lower the signal
Summary of the method: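 Endpoint derived by fitting increases or decreases versus DMSO controls. CD40 is detected by fluorescence ELISA in a human vascular co-culture of endothelium and PBMC at 24 h.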

CD69, CD69 (gene 969) = assay: BSK_SAg_CD69: BioMAP Diversity Plus: SAg Assay for CD69 Biomarker Activity (AID 2283089); settings: primary human HUVEC with PBMC; actives raise or lower the signal;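 on AC50: cell surface CD69 protein quantified by ELISA with fluorescence detection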
Summary of the method: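 Primary human vascular co-culture (umbilical vein endothelium with peripheral blood mononuclear cells) exposed to test chemical for 24 h. CD69 levels quantified by fluorescence ELISA; DMSO served as negative control for bidirectional fitting.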

[5] = read-out: Monocyte Chemoattractant Protein-1 (MCP1), CCL2 (gene 6347); assay: BSK_SAg_MCP1: BioMAP Diversity Plus: SAg Assay for Monocyte Chemoattractant Protein-1 (MCP1) Biomarker Activity (AID 2283090); settings: primary human HUVEC with PBMC; actives raise or lower the signal
Summary of the method: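 Values derive from bidirectional fitting of ELISA-measured MCP1 against DMSO controls. Readings were taken 24 h after dosing human vascular endothelial cells co-cultured with peripheral blood mononuclear cells under superantigen stimulation.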

[6] = read-out: Monokine induced gamma interferon (MIG), CXCL9 (gene 4283); assay: BSK_SAg_MIG: BioMAP Diversity Plus: SAg Assay for Monokine induced gamma interferon (MIG) Biomarker Activity (AID 2283092); settings: primary human HUVEC with PBMC; actives raise or lower the signal
Summary of the method: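 Endothelial cells and PBMC were co-cultured, exposed to test chemicals, and sampled 24 h later. MIG was measured by ELISA, and responses were fitted in both directions relative to DMSO.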

[7] = BSK_SAg_Proliferation: Cell Proliferation Assessment in the BioMAP Diversity Plus: SAg Assay (AID 2283095); settings: primary human HUVEC with PBMC;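 further: relative cell number as total protein by SRB absorbance in sub-confluent culture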
Summary of the method: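 Relative cell number in the endothelial cell/PBMC co-culture was quantified at 96 h by SRB staining (0.1% SRB, 10% TCA fixation, read at 560 nm). Curves were fitted in both directions relative to DMSO baseline.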

[8] = BSK_SAg_SRB: Viability Assessment in the BioMAP Diversity Plus: SAg Assay (AID 2283096); settings: primary human HUVEC with PBMC;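 further: cells read one day after compound addition; hits may be either gain or loss of signal compared with DMSO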
Summary of the method: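 Compounds were added to a human vascular co-culture of umbilical vein endothelium and PBMC. After 24 h, parallel cultures were fixed with 10% TCA, stained with 0.1% sulforhodamine B and read at 560 nm. Gain or loss of signal was fitted relative to DMSO.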

[9] = read-out: Secreted IgG (sIgG), gene 3500; assay: BSK_BT_sIgG: BioMAP Diversity Plus: BT Assay for Secreted IgG (sIgG) Biomarker Activity (AID 2284226); settings: primary human B cells with PBMC
Summary of the method: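 ELISA quantitation of secreted IgG from human B cells co-cultured with PBMC, sampled 24 h post-dosing. Values fitted relative to DMSO vehicle as baseline, positive fitting direction.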

[10] = BSK_BT_Bcell_Proliferation: Viability Assessment in the BioMAP Diversity Plus: BT Assay for B cell Proliferation (AID 2284227); settings: primary human B cells with PBMC
Summary of the method: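 Read-out is absorbance at 560 nm from sulforhodamine B staining of total protein, reflecting relative cell numbers in a human B cell and PBMC co-culture after 72 h of chemical exposure. Values were referenced to DMSO.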

[11] = read-out: Interleukin 17A (IL17A), IL17A (gene 3605); assay: BSK_BT_xIL17A: BioMAP Diversity Plus: BT Assay for Interleukin 17A (IL17A) Biomarker Activity (AID 2284229); settings: primary human B cells with PBMC
Summary of the method: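 Human primary B cells plus PBMC, treated 24 h with chemicals; supernatant IL-17A quantified on Luminex xMAP beads. Gain of signal over DMSO control scored as activity.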

[12] = read-out: Vascular cell adhesion molecule 1 (VCAM1), VCAM1 (gene 7412); assay: BSK_MyoF_VCAM1: BioMAP Diversity Plus: MyoF Assay for Vascular cell adhesion molecule 1 (VCAM1) Biomarker Activity (AID 2284231); settings: primary human lung fibroblasts
Summary of the method: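 VCAM-1 levels, lung fibroblasts, ELISA, 24 h exposure, increase scored relative to DMSO.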

[13] = read-out: Collagen III, COL3A1 (gene 1281); assay: BSK_MyoF_CollagenIII: BioMAP Diversity Plus: MyoF Assay for Collagen III Biomarker Activity (AID 2284239); settings: primary human lung fibroblasts
Summary of the method: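 Multiplexed cell assay in lung fibroblasts, harvested at 24 h post-dose. Collagen III detected by ELISA, with positive-direction fitting relative to DMSO vehicle.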

[14] = read-out: Interleukin 17F (IL17F), IL17F (gene 112744); assay: BSK_BT_xIL17F: BioMAP Diversity Plus: BT Assay for Interleukin 17F (IL17F) Biomarker Activity (AID 2284243); settings: primary human B cells with PBMC
Summary of the method: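 Luminex readout of IL-17F secretion, 24 h; cells: human B cells with PBMC; positive-direction analysis, DMSO control.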

[15] = read-out: Actin alpha 1 (ACTA1), ACTA1 (gene 58); assay: BSK_MyoF_ACTA1: BioMAP Diversity Plus: MyoF Assay for Actin alpha 1 (ACTA1) Biomarker Activity (AID 2284244); settings: primary human lung fibroblasts
Summary of the method: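 alpha-SMA levels read by ELISA against DMSO baseline, 24 h post-dose, in primary human lung fibroblasts. Parallel cultures stained with 0.1% SRB after 10% TCA fixation (560 nm) to flag overt cytotoxicity.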

[16] = read-out: Interleukin 2 (IL2), IL2 (gene 3558); assay: BSK_BT_xIL2: BioMAP Diversity Plus: BT Assay for Interleukin 2 (IL2) Biomarker Activity (AID 2284245); settings: primary human B cells with PBMC
Summary of the method: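 Secreted IL-2 was read by Luminex xMAP from B cells co-cultured with PBMC (human primary) 24 h post-dosing; activity was analysed as gain of signal relative to DMSO vehicle.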

[17] = read-out: Basic fibroblast growth factor (bFGF), FGF2 (gene 2247); assay: BSK_MyoF_bFGF: BioMAP Diversity Plus: MyoF Assay for Basic fibroblast growth factor (bFGF) Biomarker Activity (AID 2284246); settings: primary human lung fibroblasts
Summary of the method: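 bFGF was measured by ELISA in primary human lung fibroblasts 24 h after chemical addition. Signal was analysed as positive-direction change relative to DMSO baseline.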

[18] = biological target: Retinoic acid receptor alpha (Homo sapiens) (UniProt P10276); assay: ATG_RARa_TRANS: Attagene TRANS-FACTORIAL HepG2 Assay for human Retinoic Acid Receptor alpha (RARa) (AID 2283005; active means hit-call score of the fitted dose curve at least 0.9, where 1 is the maximum)
Summary of the method: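 HepG2 transiently transfected with multiplex GAL4-UAS reporter units including a human RARa–GAL4 chimera; 24 h compound exposure. Reporter mRNA quantified by RT-PCR, 6-FAM labeling and capillary electrophoresis; gain of signal versus DMSO.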

Measured: AC50

Sequence of Retinoic acid receptor alpha (Homo sapiens) (P10276 whole entry, looked up, the tested form may be a part): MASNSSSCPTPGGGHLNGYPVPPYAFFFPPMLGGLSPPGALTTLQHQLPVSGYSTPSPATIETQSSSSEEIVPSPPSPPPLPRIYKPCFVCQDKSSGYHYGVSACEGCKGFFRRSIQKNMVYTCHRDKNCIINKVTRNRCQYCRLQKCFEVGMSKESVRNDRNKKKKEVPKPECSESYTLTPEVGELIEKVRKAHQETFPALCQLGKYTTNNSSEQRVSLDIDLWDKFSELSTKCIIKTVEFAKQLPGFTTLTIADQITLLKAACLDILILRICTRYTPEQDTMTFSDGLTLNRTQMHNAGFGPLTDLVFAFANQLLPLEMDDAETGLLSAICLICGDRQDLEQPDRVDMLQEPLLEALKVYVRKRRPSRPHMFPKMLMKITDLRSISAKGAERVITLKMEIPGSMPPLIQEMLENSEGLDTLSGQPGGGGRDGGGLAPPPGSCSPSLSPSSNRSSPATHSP

CCCCCCCCCCCCCCCCCC[N+](C)(C)C
inactive: [2]
active: [1] 1.34 µM | [3] 5.94 µM | [4] 2.15 µM | CD40, CD40 (gene 958) 5 µM | CD69, CD69 (gene 969) 7.15 µM | [5] 6.02 µM | [6] 8.07 µM | [7] 995 nM | [8] 3.82 µM | [9] 0.706 µM | [10] 2.66 µM | [11] 1.36 µM | [12] 3.33 µM | [13] 2.73 µM | [14] 2.08 µM | [15] 1.69 µM | [16] 1.81 µM | [17] 3.73 µM

Cc1ccnc(N)c1
inactive: [18]

Cc1cc(-n2nc3ccc(Cl)cc3n2)c(O)c(C(C)(C)C)c1
not listed: [18]
inactive: all other assays above

CN(C)Cc1cc(C(C)(C)C)c(O)c(C(C)(C)C)c1
inactive: [3] | CD40, CD40 (gene 958) | [5] | [6] | [8]
active: CD69, CD69 (gene 969) 20 µM and 15.4 µM | [7] 17.5 µM and 20 µM

CCC(C)(CCC(C)C)C(=O)O (centres undefined)
inactive: [18]

CCOC(=O)CC(=O)OCC
inactive: [18]

CCCCCCC1CCC(=O)O1 (centres undefined)
inactive: [18]

Sc1nc2ccccc2s1
not listed: [18]
inactive: all other assays above

CCCCCCC(O)CCCCCCCCCCC(=O)OC (centres undefined)
inactive: all assays above

O=[N+]([O-])c1ccccc1C(F)(F)F
inactive: [18]

CC(=O)Nc1c(I)c(NC(C)=O)c(I)c(C(=O)O)c1I
inactive: [18]

NC(=O)c1ccc(N)cc1
inactive: [18]

CO[Si](CCCNCCN)(OC)OC
inactive: [18]

CN(C)c1ccc(C(c2ccccc2)c2ccc(N(C)C)cc2)cc1
active: [1] 13 µM | CD40, CD40 (gene 958) 14.2 µM | CD69, CD69 (gene 969) 20 µM | [5] 12.9 µM | [7] 11700 nM | [8] 12.6 µM | [9] 11.8 µM | [10] 29 µM | [11] 20 µM | [14] 29 µM | [15] 32.7 µM | [16] 34.3 µM
inactive: [2] | [4] | [6] | [12] | [13] | [17]

O=C(C(=O)c1ccccc1)c1ccccc1
not listed: [18]
inactive: all other assays above

Reference: PubChem BioAssay (EPA / NIEHS)
